Laboratory results published in the supplement of paper PMC11732987, “Enantioselective OTUD7B fragment discovery through chemoproteomics screening and high-throughput optimisation” (Communications Chemistry, 2025).

Columns and labels:
Experiment in all cases: log2 ratio of Biotin-Ahx-Ub-VS probe labelling (fragment/DMSO); higher = less target engagement (more negative = stronger competition), active = hit call of the paper (q ≤ 0.05, log2 ratio ≤ -1)
Conditions in all cases: compound concentration: 200 uM; treatment time: 3 h
[1] = molecular target: T1, OTUD6B (UniProt Q8N6M0)
T1 sequence (whole entry): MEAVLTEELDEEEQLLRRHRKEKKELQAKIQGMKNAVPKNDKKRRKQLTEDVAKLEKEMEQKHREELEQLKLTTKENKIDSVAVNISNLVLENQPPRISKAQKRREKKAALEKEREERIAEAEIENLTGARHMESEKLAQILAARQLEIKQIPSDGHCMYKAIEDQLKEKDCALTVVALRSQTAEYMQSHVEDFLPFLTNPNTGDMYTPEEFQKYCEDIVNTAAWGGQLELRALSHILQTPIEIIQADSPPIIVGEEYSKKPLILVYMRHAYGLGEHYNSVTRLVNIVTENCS
Procedure, shortened: (§1)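 HEK293T lysate in Tris/CHAPS/IGEPAL buffer with protease inhibitors (495 µg per sample) was given fragment at 200 µM or vehicle for 3 h, in triplicate. It then received Biotin-Ahx-Ub-VS at 0.5 µM final for 1 h. Labelled DUBs were NeutrAvidin-enriched, digested with LysC and trypsin, and run by diaPASEF LC-MS/MS. Values are average log2 fragment/vehicle ratios by unpaired t-test on global-median-normalised Spectronaut quantities of proteins with ≥2 unique peptides.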

[2] = molecular target: T2, OTUD7B (UniProt Q6GQQ9)
T2 sequence (whole entry): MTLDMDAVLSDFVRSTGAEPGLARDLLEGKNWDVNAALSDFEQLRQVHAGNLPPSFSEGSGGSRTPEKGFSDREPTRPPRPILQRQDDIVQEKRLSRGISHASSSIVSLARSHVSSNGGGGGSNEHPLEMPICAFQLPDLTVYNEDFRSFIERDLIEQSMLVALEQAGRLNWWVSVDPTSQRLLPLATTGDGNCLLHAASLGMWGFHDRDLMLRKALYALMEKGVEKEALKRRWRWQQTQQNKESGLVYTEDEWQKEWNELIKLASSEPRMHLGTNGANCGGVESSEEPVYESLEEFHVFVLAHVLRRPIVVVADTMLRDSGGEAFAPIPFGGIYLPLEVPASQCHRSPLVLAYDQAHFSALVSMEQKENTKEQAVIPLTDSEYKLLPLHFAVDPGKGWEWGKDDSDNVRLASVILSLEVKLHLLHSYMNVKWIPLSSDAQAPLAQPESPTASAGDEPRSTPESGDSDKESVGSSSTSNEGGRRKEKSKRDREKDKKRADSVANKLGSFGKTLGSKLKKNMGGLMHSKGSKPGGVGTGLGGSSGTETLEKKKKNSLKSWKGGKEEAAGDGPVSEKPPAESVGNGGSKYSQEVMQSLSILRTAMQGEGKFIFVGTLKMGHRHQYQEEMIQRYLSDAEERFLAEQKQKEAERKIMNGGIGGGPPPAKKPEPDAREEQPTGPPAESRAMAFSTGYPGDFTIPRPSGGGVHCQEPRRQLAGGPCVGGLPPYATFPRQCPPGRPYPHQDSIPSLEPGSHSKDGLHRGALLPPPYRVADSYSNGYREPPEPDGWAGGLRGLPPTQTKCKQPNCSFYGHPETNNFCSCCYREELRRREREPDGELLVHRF
Procedure, shortened: as §1

[3] = molecular target: PRPF8 (UniProt Q6P2Q9)
Procedure, shortened: as §1

[4] = molecular target: T3, PSMD7 (UniProt P51665)
T3 sequence (whole entry): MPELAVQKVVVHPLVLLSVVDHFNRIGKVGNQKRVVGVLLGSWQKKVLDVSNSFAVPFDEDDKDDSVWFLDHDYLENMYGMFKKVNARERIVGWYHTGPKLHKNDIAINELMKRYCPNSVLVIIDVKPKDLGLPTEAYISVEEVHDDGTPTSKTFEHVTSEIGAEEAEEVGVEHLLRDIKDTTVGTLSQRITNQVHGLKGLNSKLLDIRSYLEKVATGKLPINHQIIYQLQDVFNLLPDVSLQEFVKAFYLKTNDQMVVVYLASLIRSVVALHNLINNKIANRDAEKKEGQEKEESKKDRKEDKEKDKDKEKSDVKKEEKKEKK
Procedure, shortened: as §1

[5] = molecular target: UCHL1 (UniProt P09936)
UCHL1, sequence (P09936 whole entry, looked up): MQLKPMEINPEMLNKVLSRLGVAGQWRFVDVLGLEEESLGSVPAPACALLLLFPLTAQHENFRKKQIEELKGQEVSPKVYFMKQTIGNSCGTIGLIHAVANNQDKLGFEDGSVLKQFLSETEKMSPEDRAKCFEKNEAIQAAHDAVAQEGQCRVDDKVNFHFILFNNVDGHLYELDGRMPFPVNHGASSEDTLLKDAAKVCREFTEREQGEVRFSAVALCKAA
Procedure, shortened: as §1

[6] = molecular target: T4, UCHL3 (UniProt P15374)
T4 sequence (whole entry): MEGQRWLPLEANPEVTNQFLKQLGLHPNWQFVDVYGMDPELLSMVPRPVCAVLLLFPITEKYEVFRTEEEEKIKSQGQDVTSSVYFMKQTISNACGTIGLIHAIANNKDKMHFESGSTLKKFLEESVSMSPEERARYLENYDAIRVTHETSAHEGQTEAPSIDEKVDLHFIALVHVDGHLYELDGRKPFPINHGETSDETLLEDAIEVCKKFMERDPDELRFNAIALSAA
Procedure, shortened: as §1

[7] = molecular target: T5, UCHL5 (UniProt Q9Y5K5)
T5 sequence (whole entry): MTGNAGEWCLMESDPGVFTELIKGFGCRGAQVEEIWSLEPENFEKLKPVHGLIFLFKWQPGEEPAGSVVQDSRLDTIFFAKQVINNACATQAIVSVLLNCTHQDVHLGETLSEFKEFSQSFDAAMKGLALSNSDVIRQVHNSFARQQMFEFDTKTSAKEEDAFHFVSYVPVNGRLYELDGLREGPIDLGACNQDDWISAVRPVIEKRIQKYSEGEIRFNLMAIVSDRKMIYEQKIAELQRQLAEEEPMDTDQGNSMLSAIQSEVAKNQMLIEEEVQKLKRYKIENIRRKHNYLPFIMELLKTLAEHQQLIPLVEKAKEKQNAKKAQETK
Procedure, shortened: as §1

[8] = molecular target: USP10 (UniProt Q14694)
USP10, sequence (Q14694 whole entry): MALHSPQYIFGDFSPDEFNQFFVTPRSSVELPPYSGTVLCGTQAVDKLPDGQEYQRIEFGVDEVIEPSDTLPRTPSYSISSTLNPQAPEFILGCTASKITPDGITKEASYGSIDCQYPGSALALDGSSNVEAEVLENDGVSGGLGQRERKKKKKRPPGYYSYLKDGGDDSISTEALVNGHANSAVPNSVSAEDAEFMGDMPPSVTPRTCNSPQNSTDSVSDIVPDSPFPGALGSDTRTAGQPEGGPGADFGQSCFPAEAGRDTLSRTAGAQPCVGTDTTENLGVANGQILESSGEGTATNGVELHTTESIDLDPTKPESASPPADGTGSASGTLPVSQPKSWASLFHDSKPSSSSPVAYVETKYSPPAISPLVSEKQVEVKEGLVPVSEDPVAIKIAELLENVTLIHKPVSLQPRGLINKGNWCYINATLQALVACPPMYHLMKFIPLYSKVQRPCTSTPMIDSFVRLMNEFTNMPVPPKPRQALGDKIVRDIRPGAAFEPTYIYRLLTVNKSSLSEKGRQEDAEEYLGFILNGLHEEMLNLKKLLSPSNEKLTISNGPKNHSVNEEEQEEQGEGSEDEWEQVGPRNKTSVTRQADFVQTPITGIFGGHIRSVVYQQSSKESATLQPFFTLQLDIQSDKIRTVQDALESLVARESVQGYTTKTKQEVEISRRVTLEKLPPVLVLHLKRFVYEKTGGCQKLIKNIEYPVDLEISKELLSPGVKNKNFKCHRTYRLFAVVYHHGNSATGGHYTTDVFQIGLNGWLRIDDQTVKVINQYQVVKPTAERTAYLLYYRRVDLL
Procedure, shortened: as §1

[9] = molecular target: T6, USP15 (UniProt Q9Y4E8)
T6 sequence (whole entry): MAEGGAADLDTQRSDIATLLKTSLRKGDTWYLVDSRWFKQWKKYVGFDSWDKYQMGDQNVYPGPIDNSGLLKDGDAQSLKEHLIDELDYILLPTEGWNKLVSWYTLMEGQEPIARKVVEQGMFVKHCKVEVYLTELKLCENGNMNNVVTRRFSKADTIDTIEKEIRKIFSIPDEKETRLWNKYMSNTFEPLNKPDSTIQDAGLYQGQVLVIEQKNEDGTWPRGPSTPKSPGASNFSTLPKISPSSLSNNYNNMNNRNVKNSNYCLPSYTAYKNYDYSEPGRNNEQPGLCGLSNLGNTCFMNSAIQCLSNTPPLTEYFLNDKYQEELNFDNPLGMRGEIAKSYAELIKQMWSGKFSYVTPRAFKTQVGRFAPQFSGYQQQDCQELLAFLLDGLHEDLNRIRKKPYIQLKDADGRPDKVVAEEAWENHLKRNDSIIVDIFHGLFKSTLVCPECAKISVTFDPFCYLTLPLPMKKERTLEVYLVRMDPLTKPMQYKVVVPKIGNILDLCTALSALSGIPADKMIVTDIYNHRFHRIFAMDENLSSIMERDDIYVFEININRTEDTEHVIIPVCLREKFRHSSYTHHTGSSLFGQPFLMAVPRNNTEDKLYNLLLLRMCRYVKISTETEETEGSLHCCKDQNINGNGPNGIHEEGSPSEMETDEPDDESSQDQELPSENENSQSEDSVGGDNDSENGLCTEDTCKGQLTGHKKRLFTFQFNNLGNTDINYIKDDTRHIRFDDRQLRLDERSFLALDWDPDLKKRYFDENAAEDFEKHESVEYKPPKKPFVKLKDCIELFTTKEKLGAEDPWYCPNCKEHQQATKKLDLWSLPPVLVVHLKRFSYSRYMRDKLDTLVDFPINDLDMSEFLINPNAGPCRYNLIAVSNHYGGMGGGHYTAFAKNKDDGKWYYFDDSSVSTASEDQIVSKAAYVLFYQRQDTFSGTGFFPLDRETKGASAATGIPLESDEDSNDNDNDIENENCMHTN
Procedure, shortened: as §1

[10] = molecular target: USP16 (UniProt Q9Y5T5)
USP16, sequence (Q9Y5T5 whole entry, looked up): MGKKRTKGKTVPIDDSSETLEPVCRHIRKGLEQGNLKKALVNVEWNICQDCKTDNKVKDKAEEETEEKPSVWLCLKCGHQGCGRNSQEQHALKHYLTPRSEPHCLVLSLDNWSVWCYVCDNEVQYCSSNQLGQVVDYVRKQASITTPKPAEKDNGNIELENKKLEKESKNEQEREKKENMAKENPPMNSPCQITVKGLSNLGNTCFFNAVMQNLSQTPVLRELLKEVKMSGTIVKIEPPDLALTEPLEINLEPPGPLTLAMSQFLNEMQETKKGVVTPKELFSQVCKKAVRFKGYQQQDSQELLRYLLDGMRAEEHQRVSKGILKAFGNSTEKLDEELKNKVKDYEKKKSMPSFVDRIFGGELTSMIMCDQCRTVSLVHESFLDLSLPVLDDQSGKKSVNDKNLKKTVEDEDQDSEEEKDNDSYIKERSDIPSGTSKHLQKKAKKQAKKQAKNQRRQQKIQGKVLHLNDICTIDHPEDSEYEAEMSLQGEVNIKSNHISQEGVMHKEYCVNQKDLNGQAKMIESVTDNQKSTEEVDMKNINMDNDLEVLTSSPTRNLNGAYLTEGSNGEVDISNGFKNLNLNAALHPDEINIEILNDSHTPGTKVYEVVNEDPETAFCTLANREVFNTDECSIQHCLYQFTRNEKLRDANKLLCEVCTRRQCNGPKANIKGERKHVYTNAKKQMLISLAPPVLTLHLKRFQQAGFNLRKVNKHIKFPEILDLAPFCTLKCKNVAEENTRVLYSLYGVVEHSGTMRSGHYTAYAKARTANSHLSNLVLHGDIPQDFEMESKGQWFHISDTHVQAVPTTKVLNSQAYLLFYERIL
Procedure, shortened: as §1

Measured: log2 ratio of Biotin-Ahx-Ub-VS probe labelling

Cc1ccc(C)c(NC(=O)CCl)c1
active: [5] -1.17
inactive: [1] -0.56 | [2] -0.844 | [3] -0.000105 | [4] -0.209 | [6] -0.416 | [7] -0.568 | [8] -0.39 | [9] -0.203 | [10] -0.0434
